The panel holds about 83,000 compounds, 20% with a hit somewhere; the sample as a whole holds those more often.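 Plates (96-well) were seeded with cells, treated with compound at one concentration, and incubated for 48 hours before percent growth was determined.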 Unmarked numbers belong to inactive results. Active and inactive are the calls of the source.

In the assay the test system is MOLT-4 leukemia. The assay can be described thus: NCI-60 one-dose screen, 48 h (100 = growth as untreated, 0 = no growth, -100 = all killed). The conditions noted are these: 10 µM unless noted. On the procedure:
Growth inhibition of the MOLT-4 human tumor cell line is measured as a screen for anti-cancer activity. Cells are grown in 96 well plates and exposed to the test compound for 48 hours. Compounds are tested at a single concentration, which is 10^-5 M for most compounds. The reported endpoint is percent growth (GI% or GIPRCNT), where numbers from 0 - 100% represent growth inhibition, and numbers from -100% - 0 represent cell death. For example, a value of 40 represents 60% growth inhibition. A value of 0 means no net growth occurred over the course of the experiment. A value of -40 indicates 40% of cells at the beginning of the experiment died by the end of the experiment. A value of -100 means all cells are dead at the end of the experiment.
NCI-60 Human Tumor Cell Lines Screen was performed using the standard one-dose NCI protocol, which is described in more detail at https://dtp.cancer.gov/discovery_development/nci-60/default.htm.
Compounds with GIPRCNT values below 10 were considered active. Activity score was based on GIPRCNT using the following formula: […]
Score is 0 for GIPRCNT values of 100 or above, 50 for GIPRCNT values of 0, and 100 for GIPRCNT values of -100.
For `COC(=O)CSc1ccc(Cl)cc1`, the growth is 88.8%.
For `CCc1onc(-c2ccc(OC)cc2)c1-c1ccccc1OCCN(CC)CC`, the growth is 87.2%.
As for `O=C1/C=C/[C@@H](O)[C@@H]2C[C@@H](O)C[C@H]2/C=C/CCC[C@H]([C@@H](O)CO)O1`, the growth is 103%.
With `COc1ccc2nc3ccccc3c(NCc3ccc(C)cc3)c2c1`, the growth was 0.305% (active).
For the compound `COc1cc(CN2CCC(N3CCCC3=O)c3ccccc32)cc(OC)c1OC` (stereo not given), the growth was 72.4%.
For `CCOC(OCC)c1cnc2nc(NC(C)=O)[nH]c(=O)c2n1`, the growth is 103%.
Regarding `COc1ccccc1-[n+]1cc(-c2ccc(-c3ccccc3)cc2)n2c1CCCCC2`, the growth is 9.4% (active).
`CCCCCCCC/C=C\CCCCCCCC(=O)OCCCCCC`: the growth was 104%.
In the case of `O=C(Nc1cccc(N=Cc2c(O)ccc3ccccc23)c1)c1ccccc1` it was 147%; in that of `CN(C)c1nc(-c2cccs2)n2nc(-c3ccco3)cc2n1`, 97%; in that of `Clc1nnc2c3ccccc3ccn12`, 104%.
With `CC(SC(C)C(=O)N/N=C/c1cccc(Cl)c1)C(=O)N/N=C\c1cccc(Cl)c1` (stereo not given), the growth was 68.3%.
In the case of `CCOC(=O)c1ccc2c(c1)nc(-c1ccc(Cl)cc1)n2-c1cc(C(C)(C)C)[nH]n1`, the growth is 9.68% (active).
The result for `CC(C)(C)[Si](C)(C)OC1[C@@H](O[Si](C)(C)C(C)(C)C)[C@@H](CNC(=O)NC(=O)NC(=O)CI)O[C@H]1n1cnc2c(NC(=O)Nc3ccccc3)ncnc21` (stereo not given in full) reads 29.6%; that for `S=C(S)Oc1cccc2cccnc12`, 83.6%; that for `CSc1ccc(/C=C2\C=C(CC(=O)NCc3ccc(C(=O)c4ccccc4)cc3)c3cc(F)ccc32)cc1`, 9.47% (active).
As to `Cc1cc(C#Cc2ccc(C(C)(C)C)cc2)ccc1-n1c(/C=C/c2c(Cl)cccc2Cl)nc2ccccc2c1=O`, the growth is 86.9%.
In the case of `COc1ccccc1/C=C/C(=O)CCC(=O)O` it was 100%; in that of `COc1cc(OC)c(Cl)cc1N`, 108%; in that of `N/C(=N\O)c1ncc(-c2ccc(C(F)(F)F)cc2)c(NC2CCCCCC2)n1`, -61.3% [100 µM] (active).
On to `COc1ccc(/C(C)=N/NC(=O)c2ccc(S(C)(=O)=O)cc2)cc1OC`, for which the growth was 71.1%.
In the case of `COc1cccc(/C=N\Nc2ccc([N+](=O)[O-])cn2)c1O` it was 58%; in that of `Cc1cc2nc(CN)[nH]c2cc1C`, 102%.
On to `C=C1C(=O)O[C@H]2[C@H]1CC/C(COC(=O)NCc1[nH]nc3ccccc13)=C\CC[C@@]1(C)O[C@@H]21`, for which the growth is -12.7% (active).
In the case of `N/N=C(\C(=N\N)c1ccccc1)c1ccccc1` it was 81.2%; in that of `Cc1ccc(Nc2cc(Cl)c([N+](=O)[O-])cc2[N+](=O)[O-])cc1`, 10.3%; in that of `O=C(NCCN1CCCC1)n1cc(-c2ccncc2)c(-c2cc(O)cc(Cl)c2)n1`, 82.7%.
The result for `C=CC(=O)N1CN(C(=O)C=C)CN(C(=O)C=C)C1` reads 23.4%; that for `OC(CCCCCCCCC(O)CN1CCc2ccccc2C1)CN1CCc2ccccc2C1` (stereo not given), 110%.
As for `COc1cccc(-c2nc3sccn3c2-c2ccnc(NCCN3CCCNS3(=O)=O)n2)c1`, the growth was 87.5%.
As for `COc1cc(C2CC(c3ccc(Cl)cc3)=NN2C(C)=O)ccc1Oc1nc2c(c(=O)n(C)c(=O)n2C)n1C` (stereo not given), the growth is 62.6%.
For `COc1cccc(N2CCN(c3ncnc4cc[nH]c34)CC2)c1`, the growth is 29.6%.
Regarding `C[C@@H]1CC2C3CCC4=CC(=O)C=C[C@]4(C)[C@@]3(Cl)[C@@H](O)C[C@]2(C)[C@@]1(OC(=O)c1ccco1)C(=O)CCl` (stereo not given in full), the growth was 31.5%.
Turning to `O=C1CCCN1C1CCN2CCCc3cccc1c32` (stereo not given), the growth is 78.9%.
Regarding `CCCCCCCCCCCC1=NC(C)(C)CN1CC(C)O` (stereo not given), the growth is 25.4%.
The result for `CCN(CC)c1ccc(/C=N/NC(=O)c2ccc(S(C)(=O)=O)cc2)c(O)c1` reads 2.7% (active); that for `c1coc(CNc2c3ccccc3nc3ccccc23)c1`, 27.2%; that for `CCCCCCCCCCCCCCCC1=NC(C)(C)CN1C(C)C`, -59.8% (active).
As for `CC(C)(C)[Si](C)(C)OC1[C@@H](O[Si](C)(C)C(C)(C)C)[C@@H](CNC(=O)NC(=O)NC(=O)CCl)O[C@H]1n1cnc2c(NC(=O)Nc3ccccc3)ncnc21` (stereo not given in full), the growth is 4.05% (active).
On to `CCCCn1cnc2c(SCc3ccc([N+](=O)[O-])cc3)nc(N)nc21`, for which the growth is 24.3%.

The record behind these values is PubChem BioAssay (NCI).
